# High-throughput results as filed in PubChem BioAssay.
# D2 PAM-1 = positively modulates the human D2 dopamine receptor allosterically | P14416 | HEK293 T-REx D2, calcium flux, EC20 dopamine potentiation | potentiation, % at 10 µM | actives 0.34% (n = 340,000);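 active = potentiation over 3 SD above the plate norm, cut at about 30% in these data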; note: 0% is about no effect
# Target sequence (P14416 whole entry, looked up): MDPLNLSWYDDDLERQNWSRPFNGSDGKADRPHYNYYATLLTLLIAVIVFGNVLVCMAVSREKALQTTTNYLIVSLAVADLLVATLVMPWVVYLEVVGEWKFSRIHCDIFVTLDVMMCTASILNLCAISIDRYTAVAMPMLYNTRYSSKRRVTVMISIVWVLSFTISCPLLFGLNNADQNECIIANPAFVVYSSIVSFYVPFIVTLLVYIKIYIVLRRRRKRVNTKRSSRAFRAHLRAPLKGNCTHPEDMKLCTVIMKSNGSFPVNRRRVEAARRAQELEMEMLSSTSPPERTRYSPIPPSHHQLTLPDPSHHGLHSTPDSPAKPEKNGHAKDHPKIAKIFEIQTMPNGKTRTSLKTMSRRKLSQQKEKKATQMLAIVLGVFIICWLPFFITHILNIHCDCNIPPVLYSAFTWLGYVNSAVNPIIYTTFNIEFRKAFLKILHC
#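 Cells plated with tetracycline inducer and held overnight at 30 C; calcium dye loaded 30–90 min at room temperature; baseline taken, compound added and read 180 s; EC20 dopamine then added and read 180 s.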
# D2 PAM-2 = positive allosteric modulators of human D2 dopamine receptor | P14416 | DiscoveRx D2 beta-arrestin cells, luminescence, 90 min; 100% = 57 uM dopamine signal | potentiation, % (test concentration not listed) | actives 0.23% (n = 360,000); in the data active = potentiation above about 50%; inconclusive = mostly about 30% to 49%
#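 PathHunter D2 cells, attached overnight at 37 deg C, received compound in DMSO plus dopamine at EC20 (50 nM final) for 90 min at 37 deg C. Beta-arrestin recruitment was read as luminescence after 1 h with detection reagent at ambient temperature.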
# D2 ag-1 = D2 dopamine receptor (human) agonism. HEK293 T-REx D2 cells, calcium flux agonist mode. actives 0.53% (n = 340,000). activation, % at 2 µM. P14416. AID 485358;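 active = activation over 3 SD above normal in the single-dose calcium agonist read, cut at about 30% in these data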; note: 0% is about no effect
#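 HEK293 Trex D2 cells, tetracycline-induced, o/n 30 C 5% CO2; no-wash Ca dye, RT 30–90 min; 10-cycle baseline, 23 nl cpd added, kinetic Ca read 180 s; agonist hits = positive Ca response.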
# D2 ag-2 = agonists of human D2 dopamine receptor (beta-arrestin). P14416. DiscoveRx PathHunter D2 beta-arrestin, luminescence, 90 min; 100% = 57 uM dopamine signal. activation, % (no concentration beside the values). actives 0.084% (n = 360,000); in the data active = activation above about 40%; inconclusive = between about 15% and that limit
#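 Agonist mode: compounds alone added to overnight-plated D2 PathHunter cells for 90 min at 37 C, with 57 uM final dopamine (EC100) defining full response. Beta-arrestin recruitment detected by chemiluminescent reagent, read after 1 h at ambient temperature.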
# D2 antagonist = antagonizes the human D2 dopamine receptor; actives 2% (n = 340,000); inhibition, % at 10 µM; AID 485344; HEK293 TREx D2 cells, calcium flux, dopamine EC80; P14416; in the data active = inhibition above about 30%; inactive = below that, where a call was filed; note: 0% is about no effect
#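 Calcium mobilization kinetics were recorded at 1 s intervals in tetracycline-induced HEK293 T-REx D2 cells, first for 180 s after compound addition and then 180 s after EC80 dopamine.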
# Numbers without * were called inactive; ? = inconclusive; nt = no result shown. Rows were chosen to be rich in hits. Some 2.4% of all compounds tested hit in one or more screens of this group.
SMILES,D2 PAM-1,D2 PAM-2,D2 ag-1,D2 ag-2,D2 antagonist
CC(=O)Nc1ccc(S(=O)(=O)N2CCCN(S(=O)(=O)c3ccc(C)cc3)CC2)cc1,-1,-2,0,1,31*
COc1ccccc1OCCCn1c(=O)oc2ccccc21,-11,-5,0,-10,34*
Cc1ccccc1CNC(=O)CC1C(=O)NCCN1Cc1c(F)cccc1Cl (configuration not stated),8,-7,1,3,16
CS(=O)(=O)c1ccc(Nc2nc(C(N)CCc3ccccc3)cs2)cc1 (configuration not stated),nt,-5,nt,3,nt
Cc1ccc(C2CC(=O)N(Cc3ccccc3F)c3c2c(C)nn3-c2nc(C)cc(C)n2)cc1 (configuration not stated),-14,nt,1,nt,nt
COc1cc(OC)cc(C(=O)NC(=S)N2CCCCC2c2cccnc2)c1 (configuration not stated),5,-12,-1,-2,41*
O=C(CC1SC(N2CCOCC2)=NC1=O)Nc1ccc(Cl)cc1 (configuration not stated),-25,-38,0,-4,58*
Cc1cc(C)c2[nH]c(C(=O)N3CCC(n4nccc4NC(=O)C4CC4)CC3)c(C)c2c1,4,-10,0,-2,3
CCC(=O)N1CCc2cc(S(=O)(=O)NCCC(=O)N3CCc4ccccc4C3)ccc21,10,3,-2,0,-11
CCOC(=O)N1CCC(NC(=O)Cc2ccccc2)CC1,-3,-16,0,-5,-1
Cc1cc(-c2ccccc2)nc2cc(C(=O)NCc3ccco3)nn12,36*,-4,0,-2,1
CC(=O)OC1C(N2CCCCC2)c2c(ccc(/C=C/C(=O)N3CCCCC3)c2O)OC1(C)C (configuration not stated),5,1,0,1,30*
CCOC(=O)CN(C(=O)CSc1nnc2c(n1)[nH]c1ccccc12)c1ccccc1,-9,-37,0,-1,7
COc1ccc(NC(=O)C2(c3ccc(NC(=O)c4ccc(C)cc4)cc3)CCCC2)cc1,-4,8,0,0,34*
COc1cccc(CNC(=O)c2cnc3sc(N4CCCC4)nn3c2=O)c1OC,9,nt,-1,nt,nt
CCN(CC(=O)Nc1ccccc1C(F)(F)F)C(=O)CCc1c(C)[nH]c(=O)c(C#N)c1C,7,-4,0,0,7
COc1ccccc1NC(=O)Nc1cc(F)ccc1F,-5,-4,0,-2,32*
CC(C)N(C(=O)CSc1nnc(C2CC2)n1C1CC1)c1ccccc1,nt,6,nt,-1,nt
COc1ccc(C(=O)C2CCCN(Cc3cccn3-c3ccccn3)C2)cc1F (configuration not stated),20,-3,nt,-3,nt
COC(=O)c1c(NC(C)=O)c2c3c(sc2n1Cc1cc(C)ccc1C)CCCC3,-4,nt,1,nt,nt
CCn1ncc(/C=C2/SC(=S)NC2=O)c1C,-12,-13,33*,-2,12
CN(C)C=NC(=O)c1cc(C(=O)c2ccccc2Cl)c[nH]1,-4,3,0,-1,46*
CCCC(=O)N1CCC1(C)C(=O)Nc1scc(C)c1C#N (configuration not stated),nt,-8,nt,-5,nt
O=C1c2ccccc2-c2onc3ccc(NCc4ccco4)c1c23,1,112*,30,?,18
Cc1cc(C(N)=O)c2cc(Br)ccc2n1,39*,-1,0,-2,-1
SMILES,D2 PAM-1,D2 PAM-2,D2 ag-1,D2 ag-2,D2 antagonist
Cc1ccc(CNc2nc3ccccc3n3nnnc23)cc1,-4,52*,1,-1,-11
O=C(COC(=O)/C=C/c1cccc(C(F)(F)F)c1)NCc1ccc(F)cc1,6,-7,0,-1,-8
COc1cc2c(-c3ccccc3C)nc3c(c(C)nn3-c3ccccc3)c2cc1OC,-2,nt,7,nt,nt
Cc1ccc(C(=O)NCCc2csc(C)n2)cc1,2,-2,0,-7,43*
O=C1c2cccc3c([N+](=O)[O-])ccc(c23)C(=O)N1c1ccccn1,11,?,1,?,17
O=C1c2cccc3c(N4CCCCC4)ccc(c23)C(=O)N1c1ccccn1,0,-4,37*,-3,-5
Cc1cc(C)cc(-c2nnc(SCC(=O)Nc3cc(C)on3)o2)c1,8,-11,0,0,36*
CC(SCC(=O)O)c1nc2ccccc2[nH]1 (configuration not stated),-8,2,1,-3,-8
COc1ccc(C2Nc3ccccc3C(=O)N2NS(=O)(=O)c2ccccc2)cc1 (configuration not stated),6,0,0,1,39*
O=c1oc2c(O)cccc2cc1-c1nc2ccccc2[nH]1,0,15,149*,5,-115
CCCS(=O)(=O)N1CCCC(C(=O)NCCCN2CCN(c3ccccc3F)CC2)C1 (configuration not stated),-19,-19,69*,14,38*
CCC(C)NCCOc1cc(C)cc(C)c1C (configuration not stated),-20,-15,1,-6,51*
Cc1cc(C)n2nnnc2n1,-7,-8,1,-1,38*
CCN(CC)CCNC(=O)c1cc(-c2ccc(Br)s2)nc2ccccc12,-10,-18,1,1,-29
COc1ccc(NC(=O)CNS(=O)(=O)c2ccc(Cl)cc2)cc1,45*,1,0,1,-4
CCN(CC)C(=O)c1ccc2c(c1)N(Cc1ccc(C(F)(F)F)cc1)C(=O)c1ccccc1S2,-15,nt,1,nt,nt
Nc1cc(OCC(F)(F)F)cc([N+](=O)[O-])c1,10,-10,-2,0,-1
O=C(C1CC1)N1CCc2cc(Br)cc(S(=O)(=O)N3CCOCC3)c21,nt,25,nt,0,nt
CCOC(=O)C1CCN(Cc2cccc(Oc3ccccc3)c2)CC1,nt,-22,nt,?,nt
CC(=O)Nc1ccc(OCC(O)Cn2c(C)nc3ccccc32)cc1 (configuration not stated),23,-10,1,0,-6
CCCc1nnc(SCC(=O)N2CCCC2)n1Cc1ccco1,-15,0,40*,0,5
Cc1cccc(-n2ncc3c(NCCOCCO)ncnc32)c1,21,nt,-1,nt,nt
